From PubChem BioAssay (NCATS) come the findings set out here.

For assay [1], the target named is Peroxisome proliferator-activated receptor gamma (Homo sapiens) (UniProt P37231). The assay is described as follows: qHTS assay for small molecule agonists of peroxisome proliferator-activated receptor gamma signaling (AID 588536; active = well fitted curve in the direction sought with a large enough effect in the signal ratio, with a control signal flat, not every such curve was filed as active; the % refers to the signal ratio;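 also: 0% = DMSO basal wells and 100% = rosiglitazone at 2 µM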). In short, it runs like this: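 Beta-lactamase reporter read-out: CCF4 fluorescence (ex 405, em 460/530 nm) after 2 h at RT. HEK293 GeneBLAzer cells were treated for 16 h at 37 C. Hill fits gave EC50 and efficacy versus 2 uM rosiglitazone (100%) and DMSO (0%).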
In general terms: qHTS replaces the single test concentration by a dilution series.

The target is the same in assay [2]. The assay is described as follows: qHTS assay for small molecule antagonists of peroxisome proliferator-activated receptor gamma signaling (AID 588537; active = well fitted inhibition curve with a large enough effect in the signal ratio, with a control signal flat, not every such curve was filed as active; the % refers to the signal ratio; also: potency is read from the fitted curve at half-maximal effect). The method, boiled down:
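Read-out: CCF4 fluorescence (ex 405, em 460/530 nm) after 2 h at RT. Cells were HEK293 carrying a UAS-bla reporter and treated 16 h at 37 C with compound plus rosiglitazone (50 nM final). Normalized to rosiglitazone and DMSO.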

Assay [3] in a line: qHTS assay for small molecule activators of the nuclear factor-kappa B (NF-kB) signaling pathway (AID 651749; active = well fitted activation curve with a large enough effect in the signal ratio; the % refers to the signal ratio; also: series mostly up to about 77 µM; % of control where 0% means no effect). The note with it: NF-kB-bla ME-180 cells, beta-lactamase FRET ratio, 16 h; activation: stronger effect = higher value. In short, it runs like this: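 NF-kB-bla ME-180 cells, 2,000/well; 23 nL compound or DMSO pinned; 16 hr, 37C/5% CO2; beta-lactamase FRET read-out.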
The target of assay [4] is Glucocorticoid receptor (Homo sapiens) (UniProt P04150). The assay is described as follows: qHTS assay for small molecule agonists of glucocorticoid receptor signaling (AID 588532; active = well fitted curve in the direction sought with a large enough effect in the signal ratio, with a control signal flat; the % refers to the signal ratio;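 also: 100% = dexamethasone at 0.1 µM and 0% = DMSO only wells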). Conditions: HeLa MMTV-bla, beta-lactamase ratio, agonist, 18 h; activation: stronger effect = higher value, percent of dexamethasone control, DMSO zero. In short, it runs like this: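 HeLa GRE-bla reporter cells; 18 h compound exposure at 37 C; 2 h CCF4 loading at room temperature; fluorescence at 460 and 530 nm; EC50 by Hill equation.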

The target is the same in assay [5]. The assay is described as follows: qHTS assay for small molecule antagonists of glucocorticoid receptor signaling (AID 588533; active = well fitted inhibition curve with a large enough effect in the signal ratio, with a control signal flat, not every such curve was filed as active; the % refers to the signal ratio; also: potency is read from the fitted curve at half-maximal effect). The method, boiled down:
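Antagonist-mode qHTS: compound titrations added to GRE-bla HeLa cells, then dexamethasone 2 nM final; 18 h, 37 C. CCF4 FRET fluorescence normalized to dexamethasone and DMSO; IC50 from Hill fit.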

Assay [6] has as its target Vitamin D3 receptor (Homo sapiens) (UniProt P11473). Kind of assay: qHTS assay for small molecule antagonists of vitamin D receptor signaling (AID 588541; calls by dose curve;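 also: receptor activated by calcitriol during compound treatment; series mostly up to about 77 µM; % is scaled to controls: 0 for no effect and ±100 for the full control effect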). In short, it runs like this:
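VDR-UAS-bla HEK293T cells in 2% charcoal-stripped FBS were stimulated with 1-alpha,25-dihydroxyvitamin D3 (3 nM final) plus compound for 16 h at 37 C. The beta-lactamase CCF4 readout was normalized to 50 nM agonist and DMSO, and Hill fits gave IC50.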

The nature of assay [7]: qHTS assay for small molecule agonists of retinoid X receptor alpha signaling (AID 588544). Conditions: HEK293T RXRa-UAS-bla, beta-lactamase reporter, 18 h; 530 nm emission.
The nature of assay [8]: qHTS assay for small molecule activators of the human pregnane X receptor (PXR) signaling pathway (AID 720659). Also: 0% is about no effect.

Where “and” joins values, the source holds several entries; their conditions need not be identical. Identical values can stand only once. Inconclusive results are not listed. A structure can be active in one record and inactive in another. Calls of active or inactive are those of the source. Unless noted, no rule for the calls is given here.

Chain of Glucocorticoid receptor (Homo sapiens) (P04150 whole entry, looked up): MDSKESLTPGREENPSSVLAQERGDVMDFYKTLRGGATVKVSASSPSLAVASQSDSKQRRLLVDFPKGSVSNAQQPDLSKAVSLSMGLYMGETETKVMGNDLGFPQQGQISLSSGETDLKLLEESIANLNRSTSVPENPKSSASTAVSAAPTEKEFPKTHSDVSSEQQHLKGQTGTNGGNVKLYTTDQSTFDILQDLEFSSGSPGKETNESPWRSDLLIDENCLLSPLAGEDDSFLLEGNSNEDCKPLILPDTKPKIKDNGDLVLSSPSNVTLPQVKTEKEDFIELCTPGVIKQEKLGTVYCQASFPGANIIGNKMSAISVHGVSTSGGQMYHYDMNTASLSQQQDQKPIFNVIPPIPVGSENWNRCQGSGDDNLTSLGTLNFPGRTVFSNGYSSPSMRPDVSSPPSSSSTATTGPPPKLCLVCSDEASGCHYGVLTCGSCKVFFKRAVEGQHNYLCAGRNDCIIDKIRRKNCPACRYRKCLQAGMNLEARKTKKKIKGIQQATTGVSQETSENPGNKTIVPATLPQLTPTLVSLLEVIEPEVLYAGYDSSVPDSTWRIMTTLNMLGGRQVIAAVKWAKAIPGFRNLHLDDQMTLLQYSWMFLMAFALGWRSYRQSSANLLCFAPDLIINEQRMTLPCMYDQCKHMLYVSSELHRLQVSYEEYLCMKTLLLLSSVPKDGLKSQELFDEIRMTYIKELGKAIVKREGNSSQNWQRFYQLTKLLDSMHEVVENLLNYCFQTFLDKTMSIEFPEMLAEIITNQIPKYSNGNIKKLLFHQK
Chain of Peroxisome proliferator-activated receptor gamma (Homo sapiens) (P37231 whole entry, looked up): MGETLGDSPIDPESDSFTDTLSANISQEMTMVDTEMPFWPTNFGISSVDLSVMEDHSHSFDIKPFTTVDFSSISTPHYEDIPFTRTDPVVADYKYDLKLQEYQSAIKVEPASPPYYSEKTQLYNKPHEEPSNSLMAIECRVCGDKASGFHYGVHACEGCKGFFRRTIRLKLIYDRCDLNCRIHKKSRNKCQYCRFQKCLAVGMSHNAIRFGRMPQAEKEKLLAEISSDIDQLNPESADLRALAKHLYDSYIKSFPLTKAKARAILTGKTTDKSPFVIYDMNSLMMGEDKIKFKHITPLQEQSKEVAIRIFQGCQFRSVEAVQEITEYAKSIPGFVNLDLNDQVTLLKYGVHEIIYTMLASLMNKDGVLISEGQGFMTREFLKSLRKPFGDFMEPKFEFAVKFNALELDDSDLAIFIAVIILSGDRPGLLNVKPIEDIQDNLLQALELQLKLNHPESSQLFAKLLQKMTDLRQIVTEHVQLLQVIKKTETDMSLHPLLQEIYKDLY
Chain of Vitamin D3 receptor (Homo sapiens) (P11473 whole entry, looked up): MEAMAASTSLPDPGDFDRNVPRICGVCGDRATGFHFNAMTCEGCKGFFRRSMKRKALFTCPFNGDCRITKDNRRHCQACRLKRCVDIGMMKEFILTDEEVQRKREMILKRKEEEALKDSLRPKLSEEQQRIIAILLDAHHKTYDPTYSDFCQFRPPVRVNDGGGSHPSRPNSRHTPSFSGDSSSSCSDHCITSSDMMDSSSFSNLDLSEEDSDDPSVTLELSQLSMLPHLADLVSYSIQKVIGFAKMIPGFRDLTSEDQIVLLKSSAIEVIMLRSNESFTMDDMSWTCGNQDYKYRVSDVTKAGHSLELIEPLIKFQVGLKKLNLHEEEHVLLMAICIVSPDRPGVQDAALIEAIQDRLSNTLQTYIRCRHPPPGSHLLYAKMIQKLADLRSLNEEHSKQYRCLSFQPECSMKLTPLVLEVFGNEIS

`CCC(C)(c1ccc(O)cc1)c1ccc(O)cc1`: the Potency entry in assay [1] and in assay [2] was “inactive” throughout. In addition, the activation in assay [3] was -1.76% (inactive).
For `CCN(CC)C(=O)SCc1ccc(Cl)cc1`, the activation in assay [4] was -4.08% (inactive); in assay [3], -0.511% (inactive). Besides, the Potency entry in assay [5], in assay [1], in assay [2] and in assay [6] was “inactive” throughout. Also, the max response in assay [7] was determined as 0.303%.
For the compound `COC(=O)C(C)Oc1ccc(Oc2ccc(Cl)cc2Cl)cc1` (stereo unspecified), the activation in assay [4] is -5.37% (inactive). In addition, the max response in assay [7] was found to be 20.2%. The compound was classed as inactive in assay [8].
Take `COc1nn(C(=O)NS(=O)(=O)c2ccccc2OC(F)(F)F)c(=O)n1C`: the results for the activation in assay [4] and in assay [3] were -3.65% (inactive) and -2.5% (inactive), respectively. Besides, the Potency entry in assay [5], in assay [1], in assay [2] and in assay [6] was “inactive” each time. Also, the max response in assay [7] is -2.96%. Besides, the outcome in assay [8] was inactive.
As for `CC1COC(Cn2cncn2)(c2ccc(Oc3ccc(Cl)cc3)cc2Cl)O1` (stereo unspecified), the activation in assay [4] was -11.8% (inactive). The compound was classed as inactive in assay [8].
Consider `Cc1cc(C2CC2)nc(Nc2ccccc2)n1`, for which the Potency result in assay [1], in assay [2] and in assay [6] was “inactive” throughout.
Consider `COCC(=O)N(c1c(C)cccc1C)N1CCOC1=O`, for which the Potency entry in assay [6] was “inactive”. Moreover, the max response in assay [7] was -6.63%. Moreover, the result in assay [8] was inactive.
Turning to `O=[N+]([O-])c1ccc(Nc2ccccc2)cc1`, the activation in assay [4] was -0.43% (inactive); in assay [3], 0.166% (inactive). In addition, in assay [5], the Potency entry is “inactive”.
Take `C#CCC1=C(C)[C@H](OC(=O)[C@H]2[C@H](C=C(C)C)C2(C)C)CC1=O`: the Potency result in assay [1] was “inactive”. Also, in assay [7], the max response came to 11.7%.
In the case of `Cc1nc(N(C)C)nc(OC(=O)N(C)C)c1C`, the activation in assay [4] was 1.95% (inactive). Besides, the Potency entry in assay [5], in assay [1], in assay [2] and in assay [6] was “inactive” throughout. The max response in assay [7] is 0.351%. Also, in assay [8], the compound was classed as inactive.
As for `CCCN(CCOc1c(Cl)cc(Cl)cc1Cl)C(=O)n1ccnc1`, the activation in assay [4] was 3.18% (inactive) and 2.99% (inactive). The Potency entry in assay [5] and in assay [1] was “inactive” throughout. Further, the Potency in assay [2] was 44.7 µM (active) and inactive.
In the case of `O=C(O)c1c(Cl)ccc2cc(Cl)cnc12`, the activation in assay [4] was 3.46% (inactive); in assay [3], -0.182% (inactive). The Potency entry in assay [5], in assay [1], in assay [2] and in assay [6] was “inactive” each time. Also, the max response in assay [7] was -15.1%. The compound was classed as inactive in assay [8].
On to `O=C/C(Cl)=C(/Cl)C(=O)O`, for which the activation in assay [4] is -13.8% (inactive); in assay [3], 1.31% (inactive). Further, in assay [8], the result was inactive.
In the case of `CC1(C(=O)Nc2ccc(O)c(Cl)c2Cl)CCCCC1`, the Potency result in assay [1] was “inactive”. Also, in assay [3], the activation is 0.744% (inactive).
As for `N#Cc1cc(Br)c(O)c(Br)c1`, the activation is 4.63% (inactive) in assay [4] and -2.3% (inactive) in assay [3]. The Potency entry in assay [5] and in assay [1] was “inactive” throughout. Further, the max response in assay [7] was -9.28%. The compound was classed as inactive in assay [8].
`CCC[CH2][Sn]1([CH2]CCC)[O]C(=O)C=CC(=O)[O]1`: the activation in assay [4] was -4.93% (inactive); in assay [3] it was -3.15% (inactive). For the same compound, in assay [5], the Potency is 15.8 µM (active). The compound was classed as inactive in assay [8].
For the compound `CCCCCCCCCCCCN(C)C`, the activation in assay [4] is -15.1% (inactive). In addition, the Potency entry in assay [5], in assay [1] and in assay [2] was “inactive” each time. Further, the compound was called inactive in assay [8].
As for `CC(C)N(C(=O)SCC(Cl)=C(Cl)Cl)C(C)C`, the activation was 18.5% (inactive) in assay [4] and -1.22% (inactive) in assay [3]. In addition, the Potency entry in assay [5] and in assay [6] was “inactive” each time.
With `O=C(O)[C@@H]1[C@H](C(=O)O)[C@@]2(Cl)C(Cl)=C(Cl)[C@]1(Cl)C2(Cl)Cl`, in assay [4], the activation was -1.44% (inactive). The Potency result in assay [5] is “inactive”. In assay [7], the max response is -1.73%.
Consider `CC(c1ccc(O)cc1)(c1ccc(O)cc1)c1ccc(O)cc1`, for which the activation in assay [4] is -5.2% (inactive); in assay [3], 2.37% (inactive).
Regarding `CCC(C)c1cc([N+](=O)[O-])cc([N+](=O)[O-])c1O` (stereo unspecified), the activation in assay [4] is -12.7% (inactive); in assay [3], -0.876% (inactive). Besides, the Potency entry in assay [1] was “inactive”.
Take `CCOP(=S)(OCC)SCn1nnc2ccccc2c1=O`: the values for the activation in assay [4] and in assay [3] were 9.79% (inactive) and -3.08% (inactive), respectively. Besides, in assay [1], the Potency result is “inactive”.
Consider `CN(C)c1ccc(C(=O)c2ccc(N(C)C)cc2)cc1`, for which the activation in assay [4] was -2.75% (inactive); in assay [3], 1.06% (inactive). For the same compound, the Potency entry in assay [1] is “inactive”.
For `CC[C@H]1CCCC(O[C@H]2CC[C@H](N(C)C)[C@@H](C)O2)[C@@H](C)C(=O)C2=C[C@@H]3[C@@H](C=C[C@@H]4C[C@@H](O[C@@H]5O[C@@H](C)[C@H](OC)[C@@H](OC)[C@H]5OC)C[C@@H]34)[C@@H]2CC(=O)O1` (stereo partly specified), the activation is -4.34% (inactive) in assay [4] and -0.423% (inactive) in assay [3]. Also, the result in assay [8] was inactive.
For `CCC[CH2][Sn]([Cl])([Cl])[CH2]CCC`, in assay [5], the Potency was 15.8 µM (active). In assay [3], the activation was -3.49% (inactive).
Regarding `Fc1ccc(Oc2ccnc3cc(Cl)cc(Cl)c23)cc1`, the activation in assay [4] was -6.4% (inactive).
For the compound `CSC1=N[C@@](C)(c2ccccc2)C(=O)N1Nc1ccccc1`, the activation in assay [4] was 0.812% (inactive).
With `COC(=O)N(OC)c1ccccc1COc1ccn(-c2ccc(Cl)cc2)n1`, the activation in assay [4] is -3.13% (inactive). Moreover, the max response in assay [7] was -23.9%. The result in assay [8] was inactive.
